Legend:
Assay type in all cases: functional
[1] = target: Solute carrier family 2, facilitated glucose transporter member 1 (Homo sapiens) (UniProt P11166); test: ST_JUDE_LEISH: Cytotoxicity at 2uM final concentration against transgenic Leishmania Mexicana promastigotes LmGLUT1 that are glucose transport deficient and complemented with the human glucose transporter GLUT1. Activity is measured by DNA content using SYBR green in vitro
[2] = target: Hexose transporter 1 (Plasmodium falciparum) (UniProt O97467); test: ST_JUDE_LEISH: Cytotoxicity at 2uM final concentration against transgenic Leishmania Mexicana promastigotes LmPfHT that are glucose transport deficient and complemented with the Plasmodium falciparum hexose transporter. Activity is measured by DNA content using SYBR green in vitro
[3] = target: Glucose transporter (Leishmania mexicana) (UniProt O61059); test: ST_JUDE_LEISH: Cytotoxicity at 2uM final concentration against transgenic Leishmania Mexicana promastigotes LmGT2 that are glucose transport deficient and complemented with the L. Mexicana glucose transporter 2. Activity is measured by DNA content using SYBR green in vitro

Solute carrier family 2, facilitated glucose transporter member 1 (Homo sapiens), sequence (P11166 whole entry): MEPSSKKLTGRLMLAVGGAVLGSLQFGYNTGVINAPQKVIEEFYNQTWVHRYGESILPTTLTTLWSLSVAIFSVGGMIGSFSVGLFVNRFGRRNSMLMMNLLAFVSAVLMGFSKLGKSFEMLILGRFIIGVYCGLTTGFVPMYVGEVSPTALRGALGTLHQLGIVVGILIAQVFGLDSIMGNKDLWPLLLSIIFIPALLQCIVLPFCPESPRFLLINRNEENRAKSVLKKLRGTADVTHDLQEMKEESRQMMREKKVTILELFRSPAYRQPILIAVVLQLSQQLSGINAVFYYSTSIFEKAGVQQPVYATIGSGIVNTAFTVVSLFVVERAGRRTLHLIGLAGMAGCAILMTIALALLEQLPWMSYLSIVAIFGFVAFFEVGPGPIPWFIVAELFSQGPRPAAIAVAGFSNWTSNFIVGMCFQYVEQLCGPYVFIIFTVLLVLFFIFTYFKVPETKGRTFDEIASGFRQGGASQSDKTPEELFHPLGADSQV

| Structure (SMILES) | inhibition [1] | inhibition [2] | inhibition [3] |
| --- | --- | --- | --- |
| Cc1cc(-c2ccc(CNC3CCN(C)CC3)cc2)ccc1S(=O)(=O)NCc1ccccc1 | 3.29% | 3.32% | 1.14% |
| Clc1ccc(OCc2ccccc2)c(-c2nc(-c3nc4ccc(Cl)cc4[nH]3)cs2)c1 | 3.08% | 2.99% | 3.09% |
| CCN(CC)CCCN(C(=O)Nc1cc(F)cc(F)c1)c1nc(-c2ccc(F)cc2)cs1 | 1.8% | -0.11% | 1.69% |
| c1nc(CCNc2nc(Nc3ccc4c(c3)OCO4)nc(NC3CCCC3)n2)c[nH]1 | 1.6% | 2.73% | 0.99% |
| CC(CN1CCN(C)CC1)C(=O)Nc1cccc(-c2ccc(-c3nc4ccccc4[nH]3)cc2)c1 (stereo unspecified) | 0.63% | 1.17% | -1.58% |
| Cc1ccc(F)c(NC(=O)c2c(-c3c(F)cccc3Cl)noc2C)c1 | -0.89% | 2.09% | 1.42% |
| CC(=O)c1ccc(N2CCN(C(=O)Nc3ccc(Cl)cc3)CC2)cc1 | 9.4% | 7.37% | 8.94% |
| COc1ccc2nccc(NC(=O)C3(O)CCC(NCc4ccc5c(c4)NCCS5)CC3)c2n1 (stereo unspecified) | 15% | 22.5% | 7.11% |
| CN1CCC(COc2ccc(CN3CCC(NC(=O)c4cccc(Cl)c4)CC3)cc2)CC1 | 2.48% | 3.13% | 0.42% |
| COc1cc(C(F)(F)F)c2cc(CNCCCNc3nc4ccccc4[nH]3)[nH]c2c1 | 1.29% | 2.11% | 2.95% |
| N=C(N)NN=C1C=Cc2cccc3cccc1c23 | -1.8% | 2.26% | -2.92% |
| CC1CCCC(C)N1C[C@@H](O)CNS(=O)(=O)c1cccc(C(F)(F)F)c1 (stereo partly specified) | 0.21% | 0.37% | -0.01% |
| Cc1ccc(CN2CCC(C(=O)Nc3ccc(-c4cc5ccccc5[nH]4)cc3)CC2)o1 | 17.3% | 9.24% | 4.6% |
| C=Cc1ccccc1C1(O)CCN(CCCCNC(=O)c2ccc(-c3ccc(C#N)cc3)cc2)CC1 | 1.27% | 1.76% | -1.41% |
| COC(=O)c1cccc(NC(=O)NC2CCN(c3ccnc(NCc4ccc(F)cc4)n3)CC2)c1 | -2.83% | -2.8% | -0.54% |
| CO/C(=C\C=C\c1cc2cc(Cl)c(Cl)cc2[nH]1)C(=O)NCCCN1CCN(c2ccncc2)CC1 | 4.85% | 3.18% | 3.48% |
| Cc1cc(F)ccc1-c1nc(NCCCNCCc2ccccc2)nc2c1ccc(=O)n2-c1c(F)cccc1F | 0.55% | 5.5% | 0.76% |
| COc1ccc2nccc([C@@H](O)CN3CCC(NC(=O)/C=C/c4cccc(-c5ccccc5)c4)CC3)c2c1 | 7.76% | 6.73% | 0.36% |
| CC(C)c1ncc(-c2ccncc2)c(C2CCC(CNC(=O)c3ccncc3)CC2)n1 (stereo unspecified) | 3.67% | -0.19% | 1.87% |
| COCCNCc1ncsc1-c1ccc2c(Nc3ccc(Oc4ccccc4)cc3)ccnc2c1 | 0.02% | 1.15% | 2.26% |
| O=[N+]([O-])c1ccc2nc(Nc3ccc(Cl)c(Cl)c3)c(Nc3ccc(Cl)c(Cl)c3)nc2c1 | 0.54% | 1.45% | 1.69% |
| Cc1cc(NC(=O)c2ccco2)ccc1OC1CCN(Cc2ccccc2)CC1 | 0.52% | 4.72% | 1.9% |
| CCCCCCN1CCN(Cc2cccc(NC(=O)c3cc4ccccc4s3)c2)CC1 | 2.76% | 2.43% | 2.42% |
| CC(c1cccc(Nc2nccc(-c3c(-c4cccc(NC(=O)c5c(F)cccc5F)c4)nn4ncccc34)n2)c1)S(C)(=O)=O (stereo unspecified) | -2.21% | 1.6% | 0.35% |

| Structure (SMILES) | inhibition [1] | inhibition [2] | inhibition [3] |
| --- | --- | --- | --- |
| CCc1c(C)nc(-n2nc(C)cc2NC(=O)c2ccc(OC)cc2OC)[nH]c1=O | 30.4% | 31.7% | 8.75% |
| O=C(Nc1ccccc1-c1nc2ccccc2s1)C(Cl)(Cl)Cl | 0.49% | 1.24% | 0.54% |
| CC(C)C(C(=O)n1ncc2c3c(N)nc(N)nc3ccc21)C(C)C | 87.4% | 86.9% | 78.4% |
| OC1(Cc2ccccc2)CCN(Cc2cccc(-c3c[nH]c4nc(NC5CCCC5)ncc34)c2)CC1 | 9.83% | 8.36% | 6.99% |
| CCOC(=O)c1ccc(NCc2ccccn2)cc1 | 3.11% | 3.01% | 2.96% |
| COc1cccc2cc(C(=O)N[C@@H](CC(C)C)C(=O)N[C@H](/C=N/NC(=O)N3CCN(C)CC3)CCc3ccccc3)oc12 | 9.32% | 11.9% | 8.39% |
| CCN(CCCN1CCCCC1)c1nccc(Nc2ccc(Cl)cc2)n1 | 2.03% | 0.37% | 1.18% |
| CC(C)(C)c1ccc(CN(C[C@@H](O)CNS(=O)(=O)c2cc(Cl)cc(Cl)c2)C(C)(C)C)cc1 | 0.82% | 0.36% | -0.02% |
| O=C(Nc1cccc(-c2ccc(-c3nc4ccccc4[nH]3)cc2)c1)c1csnn1 | 1.19% | 1.58% | 0.69% |
| CCC(C)NC(=O)Nc1ccc(-c2cccc(-c3nc4ccccc4[nH]3)c2)cc1 (stereo unspecified) | -0.78% | 4.24% | 5.49% |
| CCOc1ccc2nc(C)cc(N/N=C/c3cccc([N+](=O)[O-])c3)c2c1 | 0.39% | 0.05% | -1.04% |
| COc1cc(C)ccc1N1CCN(CCCCNC(=O)c2ccc(NC(=O)c3ccc(Cl)cc3)cc2)CC1 | 6.85% | 6.83% | 6.92% |
| Cc1ccc(C(=O)Nc2cccc([N+](=O)[O-])c2)cc1S(=O)(=O)N1CC(C)CC(C)C1 (stereo unspecified) | 6.34% | 5.86% | 0.08% |
| Cc1ccc(Nc2nccc(N(C)c3ccc4c(c3)nc(NC(=O)Cc3ccc(Cl)c(Cl)c3)n4C)n2)cc1S(N)(=O)=O | 6.81% | 11.6% | 5.64% |
| Cc1cc(=O)c2cc(Oc3cccc(OC(F)(F)F)c3)ccc2[nH]1 | 1.1% | 2.75% | 4.49% |
| COc1cc(OC)cc(-c2nn(-c3ccc([N+](=O)[O-])cc3Cl)c(=S)n2CC2CCCO2)c1 (stereo unspecified) | 3.14% | -3.05% | 2.53% |
| CCC(C)NS(=O)(=O)c1ccc2nc(Nc3ccc(C)cc3)n(C3CCCCC3C)c2c1 (stereo unspecified) | 4.96% | 3.92% | 2.03% |
| CC(C)N(CC(=O)c1ccc(O)c(C(=O)O)c1)Cc1ccccc1 | 3.53% | 3.51% | 1.67% |
| Cc1cc(NCCC(=O)Nc2ccccc2)nc(NCCc2cccs2)n1 | 4.03% | 2.26% | -0.18% |
| CCOC(=O)[C@H](Cc1cc([N+](=O)[O-])c(Oc2ccc(OC)c(Cc3ccc(OC)c(C(C)C)c3)c2)c([N+](=O)[O-])c1)NC(=O)C(F)(F)F | 10.8% | 9.19% | 12.6% |
| Cn1c2c(c3ccccc31)CN(CCC1(c3ccc(Cl)c(Cl)c3)CN(C(=O)c3ccccc3)CCO1)CC2 (stereo unspecified) | 2.15% | 1.72% | 2.38% |
| CC1CN(c2nc(NCCc3ccc(O)cc3)nc(NCc3ccccc3-c3ccc(C(F)(F)F)cc3)n2)CC(C)N1 (stereo unspecified) | 4.25% | 4.62% | 6.55% |
| Cc1cc(N2C(N)=NC(N)=NC2(C)C)ccc1Cl | 0.08% | -0.81% | -0.97% |
| Cc1ccccc1C1CCN(C2CCC(NC(=O)c3ccc(-c4ccccc4)s3)CC2)CC1 (stereo unspecified) | 1.32% | 0.48% | 0.02% |

| Structure (SMILES) | inhibition [1] | inhibition [2] | inhibition [3] |
| --- | --- | --- | --- |
| O=C(Nc1ccc(OC2CCN(Cc3ccc(F)cc3)C2)c(Cl)c1)c1ccsc1 (stereo unspecified) | 4.02% | 3.33% | 1.2% |
| Cc1ccc(NCc2cccc(F)c2)cc1S(=O)(=O)N[C@@H]1CCN(C#N)C1 | 7.1% | 3.53% | 1.18% |
| O=c1cc(NCCCNCc2ccc(Cl)c(Cl)c2)[nH]c2ccc(Cl)cc12 | 0.59% | 0.59% | -9.23% |
| CC(C)(CNC(=O)/C=C/c1ccc(Cl)c(Cl)c1)CNc1cc(=O)c2ccccc2[nH]1 | -0.77% | 0.05% | -2.49% |
| COc1cccc(N(CCCN2C(=O)c3cccc4cccc(c34)C2=O)C(=O)c2ccccc2C)c1 | 5.96% | 7.4% | 0.69% |
| CCCCN1C(=O)C2CC(=O)CC(C3CCCCC3)C2C1=O (stereo unspecified) | 0.97% | 0.42% | 2.77% |
| O=C(COc1ccccc1)NC1CCN(c2ccnc3cc(Cl)ccc23)C1 (stereo unspecified) | 0.14% | 1% | 1.75% |
| Cc1ccc(NC(=O)Nc2ccc(I)c(OCCN(C)C)c2)cc1Cl | 10.6% | 7.2% | 5.01% |
| Cc1cc(N[C@@H](Cc2ccccc2)C(=O)NCCc2ccccc2)nc(NCCc2ccccc2)n1 | 4.48% | 3.79% | 4.38% |
| CN(C)Cc1cccc(CNC(=O)c2sccc2OCc2ccc(Cl)cc2)c1 | -0.98% | -3.67% | 1.11% |
| CCc1cn2c3c(cc(C(=O)N[C@@H](Cc4cc(F)cc(F)c4)[C@H](O)CNC4CCOCC4)cc13)N(C)S(=O)(=O)CC2 | 0.86% | -1.91% | -0.48% |
| O=C(Nc1ccccc1)c1ccc(N2CCC(COc3cccc(C(F)(F)F)c3)CC2)nc1 | 1.05% | 1.65% | 1.07% |
| COc1ccc(CCNc2nc(SCc3ccccc3Cl)nc3ccccc23)cc1OC | 1.6% | 3.03% | 1.42% |
| CN1CCCN(Cc2ccc(-c3cccc(NC(=O)c4ccc(F)cc4)c3)cc2)CC1 | 19.9% | 13.8% | 12.4% |
| Cc1cc(CN2CC[C@H](NC(=O)c3ccc(Cl)c(Cl)c3)C2)ccc1OCCCN(C)C | -2.61% | -3.17% | -2.57% |
| COc1cccc(CN2CCC(N3CCc4cc(NC(=O)c5cc(C)on5)ccc43)C2)c1OC (stereo unspecified) | 1.63% | 5.08% | 4.28% |
| CC(C)NCc1ccc(-c2ccc(-c3nc4cc(C(F)(F)F)ccc4[nH]3)s2)cc1 | 19.5% | 17.8% | 15.3% |
| Oc1ccc(Nc2ccnc3cc(Cl)ccc23)cc1 | 3.83% | 4.67% | 4.27% |
| Cc1cc(NC(=O)Nc2ccc(N(C)C)cc2)c2cc(Cl)ccc2n1 | 1.15% | 0.69% | 0.88% |
| CC(CCON1C(N)=NC(N)=NC1(C)C)c1ccc(Cl)c(Cl)c1 (stereo unspecified) | 26.6% | 41.4% | 27.7% |
| Cc1ccccc1Nc1nc(NCCCO)c2ccccc2n1 | 13.6% | 12.5% | 8.48% |
| CS(=O)(=O)c1ccc(-c2nc(NCC3CCCCC3)cc(C(F)(F)F)n2)cc1 | -0.02% | 1.77% | 0.16% |
| Cc1cc(N2CCC(C)CC2)nc2cc(O)ccc12 | 1% | 0.44% | 0.89% |
| O=C(Nc1cccc(C(F)(F)F)c1)c1cc([N+](=O)[O-])cc2cn[nH]c12 | 6.35% | 5.74% | 1.24% |
